PubChem BioAssay (NCI)
About 83,000 compounds went through this panel and 20% of them were active in at least one assay; those are over-represented in the sample as a whole.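 Growth was measured after 48 h exposure to one concentration of compound in 96-well plates. Values under 10 count as active.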

Columns and labels:
Experiment in all cases: NCI-60 one-dose screen, 48 h (100 = growth as untreated, 0 = no growth, -100 = all killed)
Conditions in all cases: 10 µM unless noted
[1] = system: HCT-15 colon
[2] = system: HT29 colon
[3] = system: SNB-19 CNS
[4] = system: U251 CNS
[5] = system: PC-3 prostate
[6] = system: SK-MEL-5 melanoma
[7] = system: UACC-62 melanoma
[8] = system: LOX IMVI melanoma
[9] = system: SK-MEL-28 melanoma
[10] = system: SK-MEL-2 melanoma
[11] = system: EKVX NSCLC
[12] = system: SN12C renal
[13] = system: UO-31 renal
[14] = system: TK-10 renal
[15] = system: ACHN renal
[16] = system: A498 renal
[17] = system: CCRF-CEM leukemia
[18] = system: MOLT-4 leukemia
[19] = system: SR leukemia

Measured: growth

O=C(CCCCCCCCC(=O)Nc1cccc(C2=NCCN2)c1)Nc1cccc(C2=NCCN2)c1
inactive: [1] 102% | [2] 82.3% | [3] 102% | [4] 91.7% | [5] 84.9% | [6] 98.2% | [7] 105% | [8] 98.7% | [9] 92.8% | [10] 99.8% | [11] 105% | [12] 81.6% | [13] 96.3% | [14] 92.4% | [15] 112% | [16] 93.5% | [17] 98% | [18] 89.4% | [19] 65.5%

N#CC1(C#N)C2=C(CCCC2)NC(c2c(F)cccc2Cl)C1(C#N)C#N (configuration not stated)
inactive: [1] 66.9% | [2] 17.3% | [3] 69.2% | [4] 60.7% | [5] 72.1% | [6] 63.9% | [7] 40.8% | [8] 53.4% | [9] 65.8% | [10] 37.6% | [11] 71.1% | [12] 72.1% | [13] 70% | [14] 99.8% | [15] 84% | [16] 51.3% | [17] 36.1% | [18] 43.5% | [19] 30.1%

Cc1ccc(C2CC(c3ccc(Nc4nc(NCCO)nc(NCCO)n4)cc3)=NN2c2ccc(Cl)cc2)cc1 (configuration not stated)
inactive: [1] 47% | [2] 30.5% | [3] 75.5% | [4] 36.3% | [5] 33.5% | [6] 74.8% | [7] 81.2% | [8] 40.9% | [9] 48.4% | [10] 70.6% | [11] 65.7% | [12] 82.4% | [13] 62.3% | [14] 82.6% | [15] 52.2% | [16] 86.1% | [17] 31.8% | [18] 32.3% | [19] 26.2%

O=c1nc(-c2ccccc2)c2cc(-c3ccc(N4CCCC4)nc3)ccc2[nH]1
inactive: [1] 44% | [2] 30.7% | [3] 66.4% | [4] 67.5% | [5] 65.7% | [6] 40.4% | [7] 57.2% | [8] 57.2% | [9] 82.3% | [10] 37.5% | [11] 71.1% | [12] 83.9% | [13] 63.6% | [14] 88.5% | [15] 82.6% | [16] 46.6% | [17] 54.5% | [18] 44% | [19] 18.2%

NC(=O)CN1C(=O)c2ccccc2C1=O
inactive: [1] 100% | [2] 102% | [3] 98.4% | [4] 103% | [5] 99.5% | [6] 99.2% | [7] 95.7% | [8] 103% | [9] 106% | [10] 108% | [11] 104% | [12] 97.7% | [13] 90.4% | [14] 103% | [15] 105% | [16] 92% | [17] 96.6% | [18] 99.1% | [19] 87.8%

C#C[C@@]1(O)[C@@H](CO)O[C@@H](n2cc(-c3ccco3)c3c(N)ncnc32)[C@@H]1O
inactive: [1] 59.3% | [2] 28.8% | [3] 94.4% | [4] 81.8% | [5] 49.1% | [6] 89% | [7] 80.2% | [8] 65.6% | [9] 93.2% | [10] 84.3% | [11] 67.3% | [12] 71.8% | [14] 69.1% | [15] 90.2% | [16] 54.6% | [17] 86.9% | [18] 32.8% | [19] 94.4%

C=C1C(=O)O[C@H]2[C@H]1CC/C(COC(=O)NCc1nc3ccccc3[nH]1)=C\CC[C@@]1(C)O[C@@H]21
inactive: [1] 103% | [2] 63.8% | [3] 98.6% | [4] 92.9% | [5] 85.6% | [6] 97% | [7] 80% | [8] 75.9% | [9] 73.1% | [10] 60.2% | [11] 83% | [12] 81.6% | [13] 75.5% | [14] 74.3% | [15] 91.4% | [16] 135% | [17] 10.9% | [18] 77.3% | [19] 54.1%
